Screening results: PubChem BioAssay, several laboratories
Hits are enriched below; roughly 3.8% of the tested compounds scored in any of these assays.
FGF22 binding: binders of recombinant human FGF22 by thermal shift; SYPRO orange fluorescence; percent of sucrose octasulfate shift, DMSO zero; activity (Tm shift, normalised), % at 9.99 µM; hit rate 1.5% among 340,000;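 active = mean Tm shift, scaled 0 neutral to 100 positive control, at about 1.3% or above, every replicate too, limit read from the data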
Target sequence (Q9HCT0 whole entry, looked up): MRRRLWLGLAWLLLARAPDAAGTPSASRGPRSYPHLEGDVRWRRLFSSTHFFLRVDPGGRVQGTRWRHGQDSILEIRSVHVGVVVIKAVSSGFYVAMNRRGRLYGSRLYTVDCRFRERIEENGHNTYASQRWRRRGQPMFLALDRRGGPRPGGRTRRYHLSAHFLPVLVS
ADAM10 inh: ADAM10 inhibition, QFRET primary screen | recombinant ADAM10, EDANS/DABCYL FRET peptide cleavage, 3 h | inhibition, % at 7 µM | AID 720582 | O14672 | hit rate 0.62% among 370,000;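 active = inhibition above a per-campaign cutoff equal to the mean of compounds falling between control-based bounds plus 3 SD, cut at about 20% in these data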
proKLK7 act: activates the human kallikrein-7 zymogen. P49862. purified proKLK7, EDANS-DABCYL substrate fluorescence; 100% is mature enzyme control, 0% vehicle. activation, % at 7 µM. hit rate 0.9% among 370,000;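 active = activation above the mean of all tested compounds plus 3 SD, computed per campaign excluding outliers beyond control limits, cut at about 13% in these data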
Target sequence (P49862 whole entry, looked up): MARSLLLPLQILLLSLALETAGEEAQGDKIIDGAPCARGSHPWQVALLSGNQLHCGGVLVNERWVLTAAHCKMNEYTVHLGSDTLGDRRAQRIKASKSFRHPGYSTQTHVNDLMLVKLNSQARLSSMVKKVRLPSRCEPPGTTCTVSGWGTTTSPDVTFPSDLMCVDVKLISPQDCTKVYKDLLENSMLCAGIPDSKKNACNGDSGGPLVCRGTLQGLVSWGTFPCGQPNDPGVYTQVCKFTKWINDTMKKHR
Ecoli rRNA inh: inhibitors of bacterial rRNA selective over humanized ribosomes; E. coli WT GFP vs humanized-ribosome RFP mutants, fluorescence, 24 h; stronger effect = lower value; DMSO median 0, no signal -100; GFP signal change (wild-type ribosome), % (test concentration not listed); hit rate 1.6% among 350,000;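 active = significant combined selectivity score with lowered wild-type GFP, culture density cut under 30%, mutant RFP and density less affected; inactive = any of these conditions unmet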
ADAM17 inh: inhibitors of human ADAM17 | P78536 | recombinant ADAM17, EDANS/DABCYL FRET peptide cleavage | inhibition, % at 6.95 µM | hit rate 0.83% among 370,000 | AID 720648;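 active = inhibition above the mean of compounds lying between control limits plus 3 SD, set per campaign, cut at about 8.5% in these data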
ADAM10 confirm: human ADAM10 inhibition, confirmation. shares compounds with ADAM10 inh. ADAM10 QFRET peptide cleavage, EDANS fluorescence. inhibition, % at 6.95 µM. hit rate 1% among 2,100;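 active = inhibition above about 20% chosen separately for each screening run, limit read from the data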
ADAM17 counter: inhibits human ADAM17 in ADAM10 exosite counter-screen; hit rate 0.5% among 2,100; shares compounds with ADAM10 inh; ADAM17 QFRET peptide cleavage, EDANS fluorescence; inhibition, % at 6.95 µM;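 active = mean triplicate inhibition above the solvent-only control wells' mean plus 3 SD, cut at about 12% in these data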
ADAM10 counter: counter-screen for ADAM17 exosite inhibitors: inhibitors of human ADAM10; hit rate 47% among 2,900; shares compounds with ADAM17 inh; AID 743256; inhibition, % at 6.95 µM; recombinant ADAM10, EDANS/DABCYL FRET peptide cleavage, 3 h;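 active = mean inhibition over the triplicate runs exceeds the activity threshold set in the earlier primary screen, cut at about 20% in these data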
ADAM17 confirm: confirmation of inhibitors of human ADAM17; shares compounds with ADAM17 inh; recombinant ADAM17, EDANS/DABCYL QFRET peptide cleavage; inhibition, % at 6.95 µM; hit rate 65% among 2,900; AID 743257;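 active = mean inhibition across replicates above the hit cutoff set in the primary screen, cut at about 8.5% in these data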
Each line names hits and unclear results; the compound was inactive in the other large screens (follow-up assays come after a bar, where shown).

C[C@@H]1CCCCO[C@H](CN(C)Cc2ccccc2)[C@@H](C)CN([C@@H](C)CO)C(=O)c2cc(NC(=O)Nc3ccccc3)ccc2O1	none (no result: ADAM10 inh, proKLK7 act, ADAM17 inh)
CC(C)NC(=O)Nc1cccc2c1O[C@@H](CN(C)Cc1ccc3c(c1)OCO3)[C@H](C)CN([C@H](C)CO)C2=O	none (no result: ADAM10 inh, proKLK7 act, ADAM17 inh)
COCCCNC(=O)Cn1nc(-c2ccccc2OC)ccc1=O	ADAM17 inh 10 (no result: FGF22 binding, Ecoli rRNA inh) | ADAM10 counter inactive | ADAM17 confirm inactive
CSc1cccc(NC(=S)NC(=O)CCc2ccccc2)c1	none
CN(C)c1ccc(NC(=O)/C=C/c2ccccc2Cl)cc1	ADAM10 inh 22.5, ADAM17 inh 11.6 (no result: FGF22 binding, Ecoli rRNA inh) | ADAM10 confirm inactive | ADAM17 counter inactive | ADAM10 counter inactive | ADAM17 confirm inactive
O=S(Cc1cc(Oc2ccccc2)nc(-c2ccccc2)n1)c1ccccc1 (centres undefined)	ADAM10 inh 26.0, ADAM17 inh 10.6 (no result: FGF22 binding, Ecoli rRNA inh) | ADAM10 confirm inactive | ADAM17 counter inactive | ADAM10 counter inactive | ADAM17 confirm inactive
COc1ccc(Nc2nc(N)nc(CSC(=S)N3CCN(c4ccccc4)CC3)n2)cc1	ADAM10 inh 22.7, ADAM17 inh 12.0 | ADAM10 confirm inactive | ADAM17 counter inactive | ADAM10 counter 26.2 | ADAM17 confirm 13.6
Cc1cccc(C)c1N(CC(=O)Nc1cc(Cl)ccc1Oc1ccccc1)S(C)(=O)=O	ADAM10 inh 30.3, ADAM17 inh 8.8 (no result: FGF22 binding, Ecoli rRNA inh) | ADAM10 confirm inactive | ADAM17 counter inactive | ADAM10 counter 26.4 | ADAM17 confirm 15.7
CCOC(=O)C1=C(C)N(CCCCCC(=O)O)C(=O)NC1c1cccc([N+](=O)[O-])c1 (centres undefined)	none
CCSC1=C(C#N)C(c2ccccc2Cl)C(C(=O)c2cccs2)C(O)(C(F)(F)F)N1 (centres undefined)	none (no result: FGF22 binding, Ecoli rRNA inh)
Cc1noc(C)c1NC(=O)Nc1ccc2c(c1)C(=O)N([C@H](C)CO)C[C@@H](C)[C@H](CN(C)S(=O)(=O)c1c(C)noc1C)OCCCC[C@@H](C)O2	none (no result: ADAM10 inh, proKLK7 act, ADAM17 inh)
C[C@@H](NC(=O)c1nc[nH]c1C(=O)NCc1ccc(CNC(=O)OC(C)(C)C)cc1)c1ccccc1	ADAM10 inh 45.0, ADAM17 inh 17.3 | ADAM10 confirm inactive | ADAM17 counter inactive | ADAM10 counter 21.6 | ADAM17 confirm 15.9
COc1ccc(C2=Nc3ccccc3NC(=O)C2N(C(=O)c2ccnc3ccccc23)c2ccccc2)cc1 (centres undefined)	ADAM10 inh 33.0, Ecoli rRNA inh -20.9, ADAM17 inh 17.5 | ADAM10 confirm inactive | ADAM17 counter inactive | ADAM10 counter 21.5 | ADAM17 confirm 14.5
C[C@@H]1CN([C@@H](C)CO)C(=O)c2cc(NS(=O)(=O)c3cccs3)ccc2O[C@@H](C)CCCCO[C@@H]1CN(C)C(=O)CCC(F)(F)F	none (no result: ADAM10 inh, proKLK7 act, ADAM17 inh)
CC(C)(C)OC(=O)NCCCC[C@H](NC(=O)c1nc[nH]c1C(=O)NCc1ccc(CNC(=O)OC(C)(C)C)cc1)C(=O)OC(C)(C)C	ADAM10 inh 20.5, ADAM17 inh 13.0 | ADAM10 confirm inactive | ADAM17 counter inactive | ADAM10 counter 29.2 | ADAM17 confirm 14.8
Cc1ccc(-c2ccc(S(=O)(=O)N3CCN(C)CC3)cc2)cc1	none (no result: FGF22 binding, Ecoli rRNA inh)
O=S(=O)(c1ccccc1)N(CC(F)(F)F)c1ccc(C(O)(C(F)(F)F)C(F)(F)F)cc1	ADAM10 inh 49.1, ADAM17 inh 21.6 | ADAM10 confirm inactive | ADAM17 counter inactive | ADAM10 counter 36.8 | ADAM17 confirm 21.8
